# The panel holds about 83,000 compounds, 20% with a hit somewhere; the sample as a whole holds those more often.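 Testing used 96-well plates and a 48-hour single-concentration exposure. Example: -40 means 40% of the starting cells died.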 Unmarked numbers belong to inactive results. Calls of active or inactive are those of the source. How the source made its calls: active means growth percent below 10; inactive means the rest.
# How the values were obtained:
# Experiment in all cases: NCI-60 one-dose screen, 48 h (100 = growth as untreated, 0 = no growth, -100 = all killed)
# Conditions in all cases: 10 µM unless noted
# [1] = system: NCI-H23 lung
# [2] = system: NCI-H226 lung
# [3] = system: NCI-H322M lung
# [4] = system: HOP-62 NSCLC
# [5] = system: NCI-H460 lung
# [6] = system: HOP-92 NSCLC
# [7] = system: NCI-H522 lung
# [8] = system: A549/ATCC NSCLC
# [9] = system: 786-0 renal
# [10] = system: COLO 205 colon
# [11] = system: DU-145 prostate
# [12] = system: K-562 leukemia
# [13] = system: MALME-3M melanoma
# [14] = system: MDA-MB-231 breast
# [15] = system: RXF 393 renal
# [16] = system: SF-268 CNS
# [17] = system: SF-295 CNS
# [18] = system: SF-539 CNS
# [19] = system: UACC-257 melanoma
# [20] = system: M14 melanoma
SMILES,growth [1] [%],growth [2] [%],growth [3] [%],growth [4] [%],growth [5],growth [6] [%],growth [7],growth [8],growth [9],growth [10] [%],growth [11],growth [12],growth [13],growth [14],growth [15] [%],growth [16],growth [17] [%],growth [18] [%],growth [19] [%],growth [20]
O=C1COCCN1c1ccc(Nc2nc(Cl)nc(OCc3cn(Cc4ccccc4)nn3)n2)cc1,87.2,95.1,98.2,87.5,107%,82.5,76.5%,95.7%,101%,105,90.5%,33.2%,96.1%,95.4%,90.7,80.9%,102,98.2,84.4,76.1%
Cc1oc(-c2ccc(Cl)cc2)nc1/C=C/C(=O)c1ccccc1,98.8,88.4,101,110,103%,88.4,93.1%,99.1%,96.4%,114,109%,99.1%,97.6%,101%,106,97.1%,99.9,99.5,106,104%
Cc1c(-n2nnc(-c3nc4ccccc4s3)c2N)c(=O)n(-c2ccccc2)n1C,93.3,91.4,100,103,103%,104,90.6%,105%,107%,104,115%,102%,97.6%,113%,121,99.8%,103,92.2,102,110%
CN1C(=O)/C(=C/c2cn(-c3ccccc3)nc2-c2ccccc2)SC1=S,95.4,98.3,107,97.9,101%,51.4,90.2%,102%,107%,124,105%,92.6%,114%,92.8%,110,104%,89.6,99.5,106,103%
COc1cc2oc(-c3cccc(NC(=O)c4cccc(Br)c4)c3)cc(=O)c2c(OC)c1OC,57.2,73.7,76.4,55.5,34.7%,47.5,38.6%,49.3%,59%,57.8,54.4%,25.8%,53%,63.5%,54.9,59.7%,40.9,69,83.8,59%
Oc1c(Cl)cc(Cl)c2ccc(Cn3cc(-c4cc(F)cc(F)c4)nn3)nc12,92.3,95.1,111,98.9,104%,29,-38.7% (active),102%,95.6%,70.4,58.5%,7.96% (active),37.2%,97.9%,25.6,97.2%,100,65.8,60.4,61.5%
CCN(CC)CCCN1C(=O)c2c(c(C)c3c(oc4cc(O)ccc43)c2C)C1=O,104,35.4,92.5,94.5,-24.6% (active),93.7,82.6%,-74% (active),-80.6% (active),57.4,-61.7% (active),-14.4% (active),-80.4% (active),-80.3% (active),75.7,-41.4% (active),110,96.4,94.5,-88.8% (active)
C=CCn1cc(-c2nc3ccccc3s2)c2cc(-c3ccc4c5c(cccc35)C(=O)N(N)C4=O)ccc21,88.2,89.8,96.9,90.2,98.9%,93.7,84.9%,105%,99.3%,109,110%,107%,101%,83.1%,106,89.5%,99.1,101,104,94.5%

# — PubChem BioAssay (NCI)
